These results are taken from PubChem BioAssay AID1240 (Sanford-Burnham Center for Chemical Genomics, 2008).

Structures are written as SMILES. Screen size: about 50,000 compounds; about 800 (1.6%) showed an effect of 50% or more. This is one part of a sample in which strong results are shown more often than they occur.

Chain of Bcl-2-like protein 10 (Homo sapiens) (Q9HD36 whole entry, looked up): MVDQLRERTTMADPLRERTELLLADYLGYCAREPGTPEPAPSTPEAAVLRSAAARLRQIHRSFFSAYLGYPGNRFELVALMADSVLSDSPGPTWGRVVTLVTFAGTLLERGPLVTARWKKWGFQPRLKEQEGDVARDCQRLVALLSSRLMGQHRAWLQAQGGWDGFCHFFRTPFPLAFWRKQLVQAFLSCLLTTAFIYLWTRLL

This experiment concerns the target Bcl-2-like protein 10 (Homo sapiens) (UniProt Q9HD36). Briefly: Phenotype converters, Bcl-B/TR3 peptide binding displacement, primary biochemical FP (AID 1240).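 Further: 0% = Bcl-B with tracer peptide and DMSO and 100% = tracer peptide lacking Bcl-B.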 The note with it: GST-Bcl-B / FITC-TR3 peptide fluorescence polarization; stronger effect = higher value; compound at 3.75 mg/L.
`c1ccc(C2=C(c3ccccc3)N3CCN=C3S2)cc1`: the displacement was 6.4%.

In the case of `Cc1ccc(N(CC(=O)NCCc2ccccc2)S(C)(=O)=O)cc1Cl`, the displacement was 19.2%.

Take `Cc1cc([N+](=O)[O-])ccc1-c1ccc(C(=O)Nc2ccc(-c3nc4ccccc4o3)c(O)c2)o1`: the displacement was determined as 10.8%.

With `COc1ccc(N2C(=O)/C(=C/c3cn(-c4ccccc4)nc3-c3cccs3)SC2=S)cc1`, the displacement is 0.4%.

As to `CN(C)/C=C1\N=C(c2cccc(Br)c2)OC1=O`, the displacement is 0.8%.

In the case of `CCN(CC)c1ccc(NC(=O)COc2ccc(OC)cc2)cc1`, the displacement worked out at -5%.

For the molecule `Cn1c(=O)cc2c3c(c(N4CCCC4)ccc31)C(=O)c1ccccc1-2`, the displacement is 38.2%.

For `O=C1NC(=O)c2ccc3c4c(ccc1c24)CC3`, the displacement stood at 55.5%.

Take `O=C(Cn1cc(/C=C2/C(=O)NC(=O)N(c3cccc(F)c3)C2=O)c2ccccc21)Nc1ccccc1`: the displacement is 116%.

As to `CCOC(=O)C1=CN(c2ccc(F)cc2)C=C(C(=O)OCC)C1c1cc(OC)c(OC)c(OC)c1`, the displacement was -2.3%.

As to `Cn1c(=O)cc2c3c(c(N)ccc31)C(=O)c1ccccc1-2`, the displacement stood at 139%.

Regarding `Cc1cc(N(C)/N=C/c2ccccc2Cl)nc(-c2ccccc2O)n1`, the displacement turned out to be 5.1%.

For `CCc1nn2c(N)c(C=C3C=CC(=O)C=C3)c(=O)nc2s1`, the displacement came out at 1.9%.

`N#C/C(=C\c1cn(CC(=O)Nc2ccccc2)c2ccccc12)C(=O)Nc1ccc(F)cc1`: the displacement was found to be -30.3%.

Regarding `COc1ccc(NC(=O)c2ccc(S(=O)(=O)N3CCOCC3)cc2)c2ccccc12`, the displacement is -8.9%.

For `CCOC(=O)c1c(NC(=O)CC2SC(N)=NC2=O)sc2c1CCCC2` (stereo not drawn), the displacement worked out at 6.3%.

With `CC(=O)C1=C(O)C(=O)N(CCN2CCNCC2)C1c1cccc(F)c1` (stereo not drawn), the displacement was -17.2%.

Regarding `O=C(CC1S/C(=N\N=C\c2cccs2)NC1=O)Nc1ccc(C(=O)O)cc1` (stereo not drawn), the displacement was 121%.

Take `CCOc1ccc2noc3c2c1C(=O)c1ccccc1-3`: the displacement turned out to be 123%.

Turning to `COc1cc(/C=c2\sc3nc4ccccc4n3c2=O)cc(Br)c1OCc1ccccc1F`, the displacement is 13.9%.

With `O=C(c1ccc([N+](=O)[O-])cc1)N1CCN(CC2CC3C=CC2C3)CC1` (stereo not drawn), the displacement was -6.8%.

Regarding `COc1ccc(/C=C2/SC(=O)N(CC(=O)Nc3cc(C)on3)C2=O)cc1OC`, the displacement was 12.8%.

Regarding `O=C1/C(=C\c2ccc3c(c2)OCO3)N=C(c2ccccc2)N1c1ccc(F)cc1`, the displacement is 179%.

Regarding `O=c1c2c(nc3cc(-c4ccc(Cl)cc4)[nH]n13)CCS2`, the displacement turned out to be 115%.

Consider `Cc1ccnc(NC(=O)COc2ccc(Cl)c(C)c2)c1`, for which the displacement worked out at 1.5%.

In the case of `Cc1ccccc1NC(=O)c1ccc(C)c(S(=O)(=O)NCc2ccccc2)c1`, the displacement is -9.5%.

With `Cc1ccccc1OCC(=O)N1CCCc2ccccc21`, the displacement was determined as -4.9%.

For the molecule `CC(C)Cc1nnc(NC(=O)Nc2ccc(Cl)c(Cl)c2)s1`, the displacement came to 3.9%.

For the molecule `CC(=O)c1cccc(NC(=O)CC2S/C(=N\N=C\c3cccs3)NC2=O)c1` (stereo not drawn), the displacement was -3.9%.

On to `CN1C(=O)C(=Cc2ccc(-c3ccc(Cl)c(C(=O)O)c3)o2)C(=O)N(C)C1=O`, for which the displacement is 14.5%.

With `Cc1ccc(-c2nc3ccccc3o2)cc1NC(=O)/C=C/c1cccc([N+](=O)[O-])c1`, the displacement was determined as 74.2%.

For `O=C(NC1=Nc2cccc3cccc1c23)c1cccc(C(F)(F)F)c1`, the displacement stood at 62.1%.

As to `Cc1nn(Cc2cccc(Cl)c2)c(N)c1-c1ccccc1`, the displacement is -9%.

`O/N=C/c1cn(-c2ccccc2)nc1-c1ccc(Cl)cc1`: the displacement was found to be -3.8%.

In the case of `O=C(Nc1ccc(-c2nc3cc(Cl)cc(Cl)c3o2)cc1)c1cccc([N+](=O)[O-])c1`, the displacement is 62.7%.

With `COC(=O)C1=C(C)N(c2ccccc2)/C(=C\c2ccc(OCC(=O)Nc3ccccc3OC)cc2)C1=O`, the displacement turned out to be 55.5%.

In the case of `Cc1ccc(-c2nc3ncccc3o2)cc1NC(=O)/C=C/c1ccco1`, the displacement came to 116%.

As to `Cc1ccc(C)c(S(=O)(=O)Nc2ccc(Cl)cc2)c1`, the displacement was 9%.

Regarding `Cc1ccccc1/[N+]([O-])=C/c1cccs1`, the displacement came to 0.1%.

With `Cc1nc2c(sc3nc(C)c(C)c(C)c32)c(=O)o1`, the displacement came out at 0%.

Regarding `Cc1ccc(/C=C/C(=O)N2CCN(c3ccccc3)CC2)o1`, the displacement worked out at 3.6%.

Turning to `O=c1/c(=C/c2ccc(C(F)(F)F)cc2)sc2nc3ccccc3n12`, the displacement is 2%.

Turning to `O=C(CCN1C(=O)/C(=C/c2cccs2)SC1=S)Nc1ccc(F)cc1`, the displacement worked out at 10.6%.

Turning to `N#C/C(=N/Nc1cccc(C(F)(F)F)c1)c1nc(-c2ccccc2)cs1`, the displacement came out at -4.4%.

For `CCc1ccccc1NC(=O)C(F)(Cl)C(F)(F)F` (stereo not drawn), the displacement was -3.1%.

`O=C(Nc1ccc(Cl)c(C(F)(F)F)c1)c1cccs1`: the displacement came out at -5.7%.

Regarding `CCOC(=O)C1=C(C)NC(C)=C(C(=O)OCC)C1c1ccc(F)cc1`, the displacement is 0%.

Take `COC(=O)c1ccc(NC(=O)CC2Sc3ccccc3NC2=O)cc1` (stereo not drawn): the displacement amounted to 3.1%.

On to `Cc1ccc(C(=O)/C=C/c2ccc(-c3ccc(Cl)cc3)o2)cc1`, for which the displacement is 17.9%.

Take `CCOC(=O)C1=C(c2ccccc2)N=c2s/c(=C\c3cccnc3)c(=O)n2C1c1cc(OC)ccc1OC` (stereo not drawn): the displacement worked out at -3%.

On to `CCOC(=O)C1=C(O)/C(=C/c2ccc(F)cc2)SC1=Nc1ccccc1`, for which the displacement came to -10.3%.

For `COc1cccc(CN2CCN(C(=O)c3cccc(Cl)c3)CC2)c1`, the displacement is 3.6%.

`CCc1ccc(NC(=O)C(=O)NCCCO)cc1`: the displacement was 5%.

As to `N#C/C(=C\c1ccc(Cl)cc1)c1nn(CCO)c(N)c1C#N`, the displacement came out at 11.2%.

Turning to `CCOC(=O)c1ccc(-c2ccc(/C=C3/SC(=S)N(CC(=O)O)C3=O)o2)cc1`, the displacement was -83.7%.

Turning to `Cc1cccnc1NC(=O)c1cc2c(ccc3ccccc32)oc1=O`, the displacement came out at 93%.

`COc1ccc(N2C(=O)/C(=C/c3ccc(-c4ccccc4[N+](=O)[O-])o3)SC2=S)cc1`: the displacement was 11.9%.

For the molecule `O=C(Nc1ccc(-c2nc3ccccc3s2)c(O)c1)c1ccc2c(c1)OCCO2`, the displacement turned out to be -3.8%.

On to `CCC(=O)Nc1cccc2c1C(=O)c1ccccc1C2=O`, for which the displacement is 11.2%.

For the molecule `O=C1S/C(=C/c2ccc(-c3ccc([N+](=O)[O-])cc3Cl)o2)C(=O)N1c1ccccc1`, the displacement was 47.4%.

Consider `Cc1cc(NC(=O)c2ccc(-c3ccc(Br)cc3)o2)ccc1NC(=O)c1ccco1`, for which the displacement is -2.6%.

In the case of `COC(=O)C1C(=O)N(C)C(c2ccccc2)C1C(=O)OC` (stereo not drawn), the displacement was 8.4%.

Take `COc1cccc(-c2csc(/C(C#N)=C/c3sccc3C)n2)c1`: the displacement is -8.9%.

As for `COc1ccc(Br)cc1Cn1c(=O)[nH]c2cc(C(F)(F)F)ccc21`, the displacement is -5.6%.

For the molecule `COC(=O)c1ccc(C(=O)OC)c(NC(=O)CC(c2ccccc2)c2ccccc2)c1`, the displacement amounted to 63.5%.

As for `Cc1onc(-c2c(F)cccc2Cl)c1C(=O)NCc1ccccn1`, the displacement was determined as -5.5%.

As for `COc1ccccc1-c1coc2cc(OC(=O)c3cccc(Cl)c3)ccc2c1=O`, the displacement is 6.5%.

As for `CCc1ccc(OCC(=O)Nc2ccc3ccccc3c2)cc1`, the displacement is 11.4%.

On to `C=CCC(C)(CC=C)NC(=O)c1ccccc1[N+](=O)[O-]`, for which the displacement is -6.9%.

Take `Cc1c(NC(=O)/C=C/c2ccccc2)c(=O)n(-c2ccccc2)n1C`: the displacement is 2.7%.

With `COc1ccccc1C/C(N)=N/OC(=O)c1ccc(I)cc1`, the displacement was 10.8%.

As for `O=C(N/N=C/c1cccs1)C1CC(=O)N(c2ccc(Cl)cc2)C1` (stereo not drawn), the displacement was -9.3%.

For the molecule `CC(=O)Nc1ccc(/C=C(/C#N)C(=O)N/N=C/c2ccc(NC(C)=O)cc2)cc1`, the displacement is 110%.

On to `COc1cc2nc(-c3ccc([N+](=O)[O-])cc3)oc(=O)c2cc1OC`, for which the displacement is 78%.

As to `C=CCSc1nc(C)c2cc(OCC)ccc2n1`, the displacement is 7.4%.

For `Oc1ccc(Br)cc1C=NCc1ccco1`, the displacement was determined as 3.3%.

As to `O=C(/C=C/c1ccccc1)C1=C(O)C(=O)N(c2ccccn2)C1c1ccccc1F` (stereo not drawn), the displacement stood at 93.5%.

In the case of `O=c1oc2cc(O)c([N+](=O)[O-])cc2cc1-c1csc(-c2cc3ccccc3oc2=O)n1`, the displacement is -10%.

As to `Cc1ccc(-c2ccc(C=C3C(=O)NC(=O)NC3=O)o2)c(Br)c1`, the displacement amounted to -9.6%.

`CCOC(=O)c1c(NC(=O)COc2ccccc2C)sc(C(=O)Nc2ccccc2F)c1C`: the displacement is -0.6%.

Consider `COc1ccc(-n2nc3cc(C)c(NC(=O)c4ccc(Br)o4)cc3n2)cc1`, for which the displacement was found to be 117%.

As for `COc1ccc(-c2csc(/C(C#N)=C/c3ccc(C)o3)n2)cc1OC`, the displacement is -31.7%.

Regarding `CCc1nc2ccccc2n1CC(O)COC1CCCCC1` (stereo not drawn), the displacement was found to be -10.7%.

Regarding `Cc1ccc(/C(=N\S(=O)(=O)c2cccc([N+](=O)[O-])c2)Nc2ccccc2)cc1`, the displacement is 13.2%.

Regarding `CCCC1=NN2C(=N)/C(=C/c3ccc(-c4ccc(Cl)cc4Cl)o3)C(=O)N=C2S1`, the displacement is 74.7%.

With `COc1ccc(/C=C2\N=C(c3ccccc3I)OC2=O)cc1`, the displacement came out at -2.3%.

For the molecule `COc1ccc2c(Cl)c(C(=O)N/N=C/c3ccccn3)sc2c1`, the displacement is 7.8%.

On to `COc1ccc(C(=O)N2CCCc3ccccc32)cc1OC`, for which the displacement was -3.3%.

Turning to `CCOC(=O)C1=C(C)N=c2s/c(=C\c3ccc(NC(C)=O)cc3)c(=O)n2C1c1ccc(OC)cc1` (stereo not drawn), the displacement is 116%.

For `N#C/C(=C\c1ccc(-c2ccc(Cl)c(Cl)c2)o1)C(N)=O`, the displacement came out at 7.8%.

Take `CCN1C(=O)/C(=C\c2ccc(OCc3cccc4ccccc34)cc2)SC1=S`: the displacement came out at 106%.

With `CCOc1cc(/C=C(\C#N)c2nc3ccccc3s2)ccc1O`, the displacement came out at 0%.

In the case of `COc1cccc(C2NC(=S)NC(C)=C2C(=O)Nc2cccc(Cl)c2)c1` (stereo not drawn), the displacement came to -14%.

`COc1cc(C2NC(=O)c3c(sc4c3CCN(C)C4)N2)cc(OC)c1OC` (stereo not drawn): the displacement was 3.2%.

As for `CC(=O)NC1=NC(=O)/C(=C\c2ccc(N(C)C)c(Br)c2)S1`, the displacement was found to be -39.2%.

With `COc1ccccc1NC(=O)CSc1nc2ccc(N3C(=O)c4ccccc4C3=O)cc2s1`, the displacement came out at 84.2%.

Regarding `N#C/C(=C\c1ccc(-c2ccc(Br)cc2)o1)c1nc2ccccc2[nH]1`, the displacement amounted to 2.1%.

Regarding `Cc1ccc(CNS(=O)(=O)c2ccccc2[N+](=O)[O-])cc1`, the displacement was 5.2%.
